# In publication PMC7862700, “An all-to-all approach to the identification of sequence-specific readers for epigenetic DNA modifications on cytosine”:
# Tests used:
# Assay in all cases: DAPPL (digital affinity profiling via proximity ligation, sequencing); 10 mM Tris-HCl pH 7.5, 50 mM NaCl, 1 mM DTT, 4% glycerol, room temperature, 30 min; GST-TFs on glutathione beads, 16-mer random dsDNA library, 0.1% formaldehyde crosslink after washing; high values mean tight binding
# Details in all cases: protein: recombinant; tags: N-terminal GST; dsDNA, one strand shown
# ERF = molecular target: T1, ERF (Homo sapiens, UniProt P50548 1-548)
# T1 sequence: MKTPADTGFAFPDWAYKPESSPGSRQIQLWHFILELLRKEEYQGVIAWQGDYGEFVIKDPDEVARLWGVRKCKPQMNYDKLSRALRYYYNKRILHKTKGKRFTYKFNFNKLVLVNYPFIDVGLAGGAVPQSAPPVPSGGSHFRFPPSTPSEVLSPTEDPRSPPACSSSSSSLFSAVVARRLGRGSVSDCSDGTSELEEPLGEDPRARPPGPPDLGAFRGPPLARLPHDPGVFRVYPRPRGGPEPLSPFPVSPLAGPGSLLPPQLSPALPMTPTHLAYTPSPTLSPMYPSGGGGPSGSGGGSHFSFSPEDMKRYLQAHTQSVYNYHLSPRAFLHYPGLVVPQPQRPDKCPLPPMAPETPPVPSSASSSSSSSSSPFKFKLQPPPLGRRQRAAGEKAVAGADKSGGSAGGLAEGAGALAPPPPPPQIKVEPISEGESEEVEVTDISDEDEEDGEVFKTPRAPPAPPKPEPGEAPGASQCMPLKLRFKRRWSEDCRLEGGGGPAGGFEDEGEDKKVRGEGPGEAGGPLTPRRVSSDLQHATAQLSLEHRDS
# Summary of the method: (§1)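 GST fusions of human transcription factors were expressed in yeast and captured with glutathione beads. Once given DNA barcodes and pooled alongside a tag-only sample, they were incubated for 30 min at room temperature with 200 nmole of a random double-stranded 16-mer DNA library in Tris/NaCl/DTT/glycerol buffer, then washed, crosslinked (0.1% formaldehyde), proximity-ligated, PCR-amplified and sequenced on an Illumina NextSeq500. The binding signal of each hexamer is its read frequency for a factor divided by its frequency for the tag-only sample.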
# ETV3L = molecular target: T2, ETV3L (Homo sapiens, UniProt Q6ZN32 1-361)
# T2 sequence: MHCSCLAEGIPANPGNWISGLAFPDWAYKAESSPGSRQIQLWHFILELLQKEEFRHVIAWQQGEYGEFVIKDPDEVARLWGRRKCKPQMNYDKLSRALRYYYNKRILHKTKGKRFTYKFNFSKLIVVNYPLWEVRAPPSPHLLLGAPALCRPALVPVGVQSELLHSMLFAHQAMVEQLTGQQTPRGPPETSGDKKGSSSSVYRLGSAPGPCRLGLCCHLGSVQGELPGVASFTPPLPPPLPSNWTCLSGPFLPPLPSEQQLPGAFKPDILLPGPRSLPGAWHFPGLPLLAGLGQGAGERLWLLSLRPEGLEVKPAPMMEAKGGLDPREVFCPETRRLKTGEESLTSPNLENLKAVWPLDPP
# Summary of the method: as §1
# ETS2 = molecular target: T3, ETS2 (Homo sapiens, UniProt P15036 1-469)
# T3 sequence: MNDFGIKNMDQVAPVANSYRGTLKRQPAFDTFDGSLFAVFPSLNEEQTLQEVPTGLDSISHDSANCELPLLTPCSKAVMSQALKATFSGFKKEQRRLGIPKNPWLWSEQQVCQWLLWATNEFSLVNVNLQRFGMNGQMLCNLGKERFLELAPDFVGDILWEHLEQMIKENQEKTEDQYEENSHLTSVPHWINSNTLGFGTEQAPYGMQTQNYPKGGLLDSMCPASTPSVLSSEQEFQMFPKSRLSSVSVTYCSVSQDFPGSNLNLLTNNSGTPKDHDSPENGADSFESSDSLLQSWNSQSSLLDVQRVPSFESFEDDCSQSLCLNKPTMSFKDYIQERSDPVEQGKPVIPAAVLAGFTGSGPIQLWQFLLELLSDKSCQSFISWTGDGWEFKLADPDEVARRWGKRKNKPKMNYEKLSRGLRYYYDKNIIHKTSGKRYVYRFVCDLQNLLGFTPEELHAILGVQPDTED
# Summary of the method: as §1
# SPDEF = molecular target: T4, SPDEF (Homo sapiens, UniProt O95238 1-335)
# T4 sequence: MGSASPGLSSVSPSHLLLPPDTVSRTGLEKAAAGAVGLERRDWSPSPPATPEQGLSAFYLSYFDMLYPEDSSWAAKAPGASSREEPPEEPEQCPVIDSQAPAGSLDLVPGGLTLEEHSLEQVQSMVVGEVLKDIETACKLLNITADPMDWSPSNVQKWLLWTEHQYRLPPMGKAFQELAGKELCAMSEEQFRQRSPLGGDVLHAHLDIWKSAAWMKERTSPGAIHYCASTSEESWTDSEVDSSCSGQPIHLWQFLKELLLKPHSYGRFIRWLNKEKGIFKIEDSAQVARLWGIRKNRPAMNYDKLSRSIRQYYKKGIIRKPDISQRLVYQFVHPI
# Summary of the method: as §1
# ETV7 = molecular target: T5, ETV7 (Homo sapiens, UniProt Q9Y603 1-341)
# T5 sequence: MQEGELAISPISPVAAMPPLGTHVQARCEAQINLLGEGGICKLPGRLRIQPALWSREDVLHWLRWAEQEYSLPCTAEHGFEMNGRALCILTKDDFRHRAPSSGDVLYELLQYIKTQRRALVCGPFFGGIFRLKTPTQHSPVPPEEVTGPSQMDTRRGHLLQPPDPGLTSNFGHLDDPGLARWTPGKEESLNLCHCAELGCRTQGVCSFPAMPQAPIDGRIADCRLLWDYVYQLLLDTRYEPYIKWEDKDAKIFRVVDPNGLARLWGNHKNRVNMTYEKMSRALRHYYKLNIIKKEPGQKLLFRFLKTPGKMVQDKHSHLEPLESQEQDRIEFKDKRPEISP
# Summary of the method: as §1
# ELF5 = molecular target: T6, ELF5 (Homo sapiens, UniProt Q9UKW6-2 1-255)
# T6 sequence: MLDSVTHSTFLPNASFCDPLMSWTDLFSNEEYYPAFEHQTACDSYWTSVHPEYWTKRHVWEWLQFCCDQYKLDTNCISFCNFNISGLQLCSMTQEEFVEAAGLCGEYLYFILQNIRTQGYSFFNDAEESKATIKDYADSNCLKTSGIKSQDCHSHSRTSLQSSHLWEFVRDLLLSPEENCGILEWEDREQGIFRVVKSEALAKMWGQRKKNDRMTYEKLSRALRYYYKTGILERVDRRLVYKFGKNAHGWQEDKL
# Summary of the method: as §1
# ETV3 = molecular target: T7, ETV3 (Homo sapiens, UniProt P41162-2 1-143)
# T7 sequence: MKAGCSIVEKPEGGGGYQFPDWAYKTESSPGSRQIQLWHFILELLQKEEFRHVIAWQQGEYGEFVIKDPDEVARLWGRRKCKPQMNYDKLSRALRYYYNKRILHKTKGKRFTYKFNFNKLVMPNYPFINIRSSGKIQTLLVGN
# Summary of the method: as §1
# ETV6 = ETV6 (Homo sapiens, UniProt P41212 1-452)
# Sequence of ETV6 (P41212 whole entry): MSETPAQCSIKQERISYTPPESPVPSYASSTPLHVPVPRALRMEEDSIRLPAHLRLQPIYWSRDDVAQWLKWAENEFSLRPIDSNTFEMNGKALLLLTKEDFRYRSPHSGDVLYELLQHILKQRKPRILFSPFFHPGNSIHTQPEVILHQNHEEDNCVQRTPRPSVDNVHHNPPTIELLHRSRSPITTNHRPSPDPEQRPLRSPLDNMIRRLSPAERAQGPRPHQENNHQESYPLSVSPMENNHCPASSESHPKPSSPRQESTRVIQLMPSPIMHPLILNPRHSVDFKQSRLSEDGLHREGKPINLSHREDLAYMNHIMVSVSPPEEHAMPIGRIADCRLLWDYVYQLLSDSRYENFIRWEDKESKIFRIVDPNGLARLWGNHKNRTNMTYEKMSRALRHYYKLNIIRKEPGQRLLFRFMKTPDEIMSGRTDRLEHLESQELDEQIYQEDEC
# Summary of the method: as §1
sequence,measurement,setting,value
ACACTT,binding signal,ERF,"1.51 fold enrichment (6-mer frequency, TF over GST control)"
same,binding signal,ETV3L,"1.64 fold enrichment (6-mer frequency, TF over GST control)"
same,binding signal,ETS2,"1.76 fold enrichment (6-mer frequency, TF over GST control)"
same,binding signal,SPDEF,"1.61 fold enrichment (6-mer frequency, TF over GST control)"
same,binding signal,ETV7,"1.78 fold enrichment (6-mer frequency, TF over GST control)"
same,binding signal,ELF5,"2.02 fold enrichment (6-mer frequency, TF over GST control)"
same,binding signal,ETV3,"1.66 fold enrichment (6-mer frequency, TF over GST control)"
same,binding signal,ETV6,"1.95 fold enrichment (6-mer frequency, TF over GST control)"
ATTCAT,binding signal,ERF,"1.14 fold enrichment (6-mer frequency, TF over GST control)"
same,binding signal,ETV3L,"1.27 fold enrichment (6-mer frequency, TF over GST control)"
same,binding signal,ETS2,"1.13 fold enrichment (6-mer frequency, TF over GST control)"
same,binding signal,SPDEF,"1.07 fold enrichment (6-mer frequency, TF over GST control)"
same,binding signal,ETV7,"1.18 fold enrichment (6-mer frequency, TF over GST control)"
same,binding signal,ELF5,"1.1 fold enrichment (6-mer frequency, TF over GST control)"
same,binding signal,ETV3,"1.19 fold enrichment (6-mer frequency, TF over GST control)"
same,binding signal,ETV6,"1.11 fold enrichment (6-mer frequency, TF over GST control)"
ATGACC,binding signal,ERF,"1.42 fold enrichment (6-mer frequency, TF over GST control)"
same,binding signal,ETV3L,"1.51 fold enrichment (6-mer frequency, TF over GST control)"
same,binding signal,ETS2,"1.66 fold enrichment (6-mer frequency, TF over GST control)"
same,binding signal,SPDEF,"1.59 fold enrichment (6-mer frequency, TF over GST control)"
same,binding signal,ETV7,"1.51 fold enrichment (6-mer frequency, TF over GST control)"
same,binding signal,ELF5,"1.56 fold enrichment (6-mer frequency, TF over GST control)"
same,binding signal,ETV3,"1.47 fold enrichment (6-mer frequency, TF over GST control)"
same,binding signal,ETV6,"1.53 fold enrichment (6-mer frequency, TF over GST control)"
ACGATT,binding signal,ERF,"1.4 fold enrichment (6-mer frequency, TF over GST control)"
same,binding signal,ETV3L,"1.28 fold enrichment (6-mer frequency, TF over GST control)"
same,binding signal,ETS2,"1.26 fold enrichment (6-mer frequency, TF over GST control)"
same,binding signal,SPDEF,"1.27 fold enrichment (6-mer frequency, TF over GST control)"
same,binding signal,ETV7,"1.28 fold enrichment (6-mer frequency, TF over GST control)"
same,binding signal,ELF5,"1.24 fold enrichment (6-mer frequency, TF over GST control)"
same,binding signal,ETV3,"1.32 fold enrichment (6-mer frequency, TF over GST control)"
same,binding signal,ETV6,"1.31 fold enrichment (6-mer frequency, TF over GST control)"
CCAATA,binding signal,ERF,"1.34 fold enrichment (6-mer frequency, TF over GST control)"
same,binding signal,ETV3L,"1.21 fold enrichment (6-mer frequency, TF over GST control)"
same,binding signal,ETS2,"1.28 fold enrichment (6-mer frequency, TF over GST control)"
same,binding signal,SPDEF,"1.24 fold enrichment (6-mer frequency, TF over GST control)"
same,binding signal,ETV7,"1.14 fold enrichment (6-mer frequency, TF over GST control)"
same,binding signal,ELF5,"1.13 fold enrichment (6-mer frequency, TF over GST control)"
same,binding signal,ETV3,"1.19 fold enrichment (6-mer frequency, TF over GST control)"
same,binding signal,ETV6,"1.23 fold enrichment (6-mer frequency, TF over GST control)"
CTTATG,binding signal,ERF,"1.52 fold enrichment (6-mer frequency, TF over GST control)"
same,binding signal,ETV3L,"1.35 fold enrichment (6-mer frequency, TF over GST control)"
same,binding signal,ETS2,"1.43 fold enrichment (6-mer frequency, TF over GST control)"
same,binding signal,SPDEF,"1.53 fold enrichment (6-mer frequency, TF over GST control)"
same,binding signal,ETV7,"1.47 fold enrichment (6-mer frequency, TF over GST control)"
same,binding signal,ELF5,"1.42 fold enrichment (6-mer frequency, TF over GST control)"
same,binding signal,ETV3,"1.64 fold enrichment (6-mer frequency, TF over GST control)"
same,binding signal,ETV6,"1.4 fold enrichment (6-mer frequency, TF over GST control)"
CTCTTA,binding signal,ERF,"1.45 fold enrichment (6-mer frequency, TF over GST control)"
same,binding signal,ETV3L,"1.5 fold enrichment (6-mer frequency, TF over GST control)"
same,binding signal,ETS2,"1.33 fold enrichment (6-mer frequency, TF over GST control)"
same,binding signal,SPDEF,"1.24 fold enrichment (6-mer frequency, TF over GST control)"
same,binding signal,ETV7,"1.28 fold enrichment (6-mer frequency, TF over GST control)"
same,binding signal,ELF5,"1.31 fold enrichment (6-mer frequency, TF over GST control)"
same,binding signal,ETV3,"1.38 fold enrichment (6-mer frequency, TF over GST control)"
same,binding signal,ETV6,"1.39 fold enrichment (6-mer frequency, TF over GST control)"
CCTCAG,binding signal,ERF,"1.35 fold enrichment (6-mer frequency, TF over GST control)"
same,binding signal,ETV3L,"1.27 fold enrichment (6-mer frequency, TF over GST control)"
same,binding signal,ETS2,"1.25 fold enrichment (6-mer frequency, TF over GST control)"
same,binding signal,SPDEF,"1.1 fold enrichment (6-mer frequency, TF over GST control)"
same,binding signal,ETV7,"1.1 fold enrichment (6-mer frequency, TF over GST control)"
same,binding signal,ELF5,"1.14 fold enrichment (6-mer frequency, TF over GST control)"
same,binding signal,ETV3,"1.17 fold enrichment (6-mer frequency, TF over GST control)"
same,binding signal,ETV6,"1.15 fold enrichment (6-mer frequency, TF over GST control)"
